Reference: the supplement of paper PMC7530171
Counter-ions that a name gives are not always drawn. ± gives the standard deviation.

Tested on: THP-1
Assay: THP-1 cell loss relative to DMSO control; higher = more host cell loss (toxicity); extreme values may be limits of the assay
Settings: 10 µM; 4 days; infection: M. tuberculosis H37Rv
Description: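 OICR kinase inhibitor library screened in duplicate at 10 uM against M. tuberculosis-infected THP-1 macrophages, 4 days at 37 C. THP-1 cell loss (cytotoxicity or loss of adherence) was quantified from Hoechst-stained nuclei counts by high-content imaging and normalised to the 1% DMSO control; 100 = complete loss of host cells.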

SMILES | THP-1 cell loss
Cc1ccc(NC2=CC(=O)c3sc(C)nc3C2=O)cc1 [Ryuvidine] | 100%
C[C@@]1(C(=O)Nc2ccc(F)nc2)CCCN1c1nc(Nc2cc(C3CC3)n[nH]2)c2cccn2n1 | 43.7 ± 27%
COc1cc(SC)ccc1C(=O)N1CCC(Cc2ccccc2)CC1 | 0.379 ± 0.54%
O=Nc1c(-c2c(O)[nH]c3cc(Br)ccc23)[nH]c2ccccc12 [6-bromoindirubin-3'-oxime] | 100%
N#CCc1ccc(Nc2nc(Nc3cc(C4CCC4)[nH]n3)c3ccccc3n2)cc1 | 100%
Cc1cc(I)ccc1Nc1c(C(=O)NOCC2CC2)cc(F)c(F)c1F | 100%
Cc1cc(C(=O)N2CCN(c3cccc(Cl)c3)CC2)n(-c2ccccc2)n1 | 23.2 ± 25%
COc1cc2ncc(-c3ccccc3)nc2cc1OC [Tyrphostin AG-1296] | 0%
CC(=O)Nc1cccc(-n2c(=O)n(C3CC3)c(=O)c3c(Nc4ccc(I)cc4F)n(C)c(=O)c(C)c32)c1 | 100%
Cc1cnc(-c2cnc(NCCNc3ccc(C#N)cn3)nc2-c2ccc(Cl)cc2Cl)[nH]1 | 13.7 ± 5%
CCOc1cc(/C=C(\C#N)C(N)=O)cc(CSc2ccccc2)c1O | 10.3 ± 14%
CC(C)[C@H](CO)Nc1nc(Nc2cccc(Cl)c2)c2ncn(C(C)C)c2n1 [Purvalanol A] | 100%
NS(=O)(=O)c1ccc(Nc2nc(OCC3CCCCC3)c3[nH]cnc3n2)cc1 | 0.876 ± 1.2%
COc1ccc(-c2ccc3ncc4c(c3c2)n(-c2ccc(N3CCNCC3)c(C(F)(F)F)c2)c(=O)n4C)cn1 | 100%
Cc1[nH]c(/C=C2\C(=O)Nc3ccc(S(=O)(=O)Cc4c(Cl)cccc4Cl)cc32)c(C)c1C(=O)N1CCC[C@@H]1CN1CCCC1 | 19.1 ± 12%
COc1cc2c(cc1OC)-c1[nH]nc(Nc3cccc(F)c3)c1C2 | 27.5 ± 16%
COc1cc2c(N3CCN(C(=O)Nc4ccc(OC(C)C)cc4)CC3)ncnc2cc1OCCCN1CCCCC1 | 4.46 ± 6.3%

SMILES | THP-1 cell loss
Cc1ccccc1C(=O)c1ccc(Nc2ccc(Br)cc2N)cc1Cl | 16.5 ± 23%
Cc1nc(Nc2ncc(C(=O)Nc3c(C)cccc3Cl)s2)cc(N2CCN(CCO)CC2)n1 [Dasatinib] | 34.7 ± 4.4%
CN(C)CCCn1cc(C2=C(c3c[nH]c4ccccc34)C(=O)NC2=O)c2ccccc21 [Bisindolylmaleimide I hydrochloride] | 100%
COc1cc(Oc2ccnc3cc(OC)c(OC)cc23)ccc1NC(=O)NC(C)c1nccs1 (racemic) | 10.7 ± 4.6%
O=c1c(-c2ccc(O)cc2)coc2cc(O)cc(O)c12 [Genistein] | 4.45 ± 2.2%
Cc1cc(Nc2ncc3cc(-c4c(Cl)cccc4Cl)c(=O)n(C)c3n2)ccc1F | 88.1 ± 17%
O=C(O)c1ccc2c3c1cccc3c(=O)n1c3ccccc3nc21 [STO-609 acetic acid] | 35.7 ± 5.5%
FC(F)c1nc2ccccc2n1-c1nc(N2CCOCC2)nc(N2CCOCC2)n1 | 35.9 ± 1.9%
Cc1ccc(S(=O)(=O)Nc2nc3ccccc3nc2Nc2ccc3nsnc3c2)cc1 | 40.9 ± 5.2%
COc1ccc(-c2cc3nccn3c(Nc3ncccc3C(N)=O)n2)cc1OC [BAY 61-3606 hydrochloride] | 100%
COc1cc2nccc(Oc3ccc(NC(=O)C4(C(=O)Nc5ccc(F)cc5)CC4)cc3)c2cc1OC | 83.9 ± 4.8%
CC1(C)CNc2cc(NC(=O)c3cccnc3NCc3ccncc3)ccc21 [Motesanib diphosphate salt] | 4.91 ± 6.9%
Nc1ccc(C(=O)Nc2cccc(-c3nc(N4CCOCC4)c4oc5ncccc5c4n3)c2)cn1 | 43 ± 2.2%
Nc1ncnc2c1c(I)cn2[C@@H]1O[C@H](CO)[C@@H](O)[C@H]1O [5-Iodotubercidin] | 100%
CC(C)(C)c1nc2c3cc[nH]c(=O)c3c3cc(F)ccc3c2[nH]1 [Merck-5] | 46.3 ± 11%
O=C(C=Cc1ccccc1)NC(NC(=S)Nc1ccc(Cl)cc1)C(Cl)(Cl)Cl (centres undefined) | 63.6 ± 52%
Oc1ccc(Nc2nc(-c3ccc(Cl)cc3)cs2)cc1 | 100%
